# According to PubChem BioAssay (EPA / NIEHS):
# Records with an inconclusive call do not appear. Calls of active or inactive are those of the source. The calls were made as follows, unless noted: active = hit-call score of the fitted dose curve at least 0.9, where 1 is the maximum; inconclusive = response in the unintended direction; inactive = score below 0.9.
# Key:
# [1] = read-out: organic anion transporter (SLCO1B1), SLCO1B1 (gene 10599); test: CLD_SLCO1B1_6hr: CellzDirect (CLD) Gene Expression Assay for organic anion transporter (SLCO1B1) at 6 hours (AID 2283668);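 also: active means mRNA induction above DMSO baseline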
# Method in brief: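 SLCO1B1 mRNA induction measured 6 h after dosing by quantitative nuclease protection with chemiluminescent read-out, in human primary hepatocyte cultures given chemicals at several concentrations (vehicle 0.2% DMSO). Increase over DMSO baseline fitted; morphology-based cytotoxicity annotated yes/no.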
# [2] = CLD_ACTIN_24hr: CellzDirect (CLD) Gene Expression Assay for Baseline Control (Actin) at 24 hours (AID 2283670)
# Method in brief: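 This 24 h qNPA (S1 nuclease protection, chemiluminescence) actin transcript readout in cultured human liver primary cells serves as baseline control. Signal is fitted upward relative to 0.2% DMSO; chemicals tested at multiple concentrations across two donor preparations.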
# [3] = read-out: glucuronosyltransferase (UGT1A1), UGT1A1 (gene 54658); test: CLD_UGT1A1_6hr: CellzDirect (CLD) Gene Expression Assay for glucuronosyltransferase (UGT1A1) at 6 hours (AID 2283672)
# Method in brief: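 UGT1A1 mRNA induction, read by quantitative nuclease protection assay, 6 h after dosing primary human hepatocytes (two donors, 0.2% DMSO vehicle). Gain of signal fitted relative to vehicle.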
# [4] = read-out: xenobiotic metabolism (CYP1A1), CYP1A1 (gene 1543); test: CLD_CYP1A1_24hr: CellzDirect (CLD) Gene Expression Assay for xenobiotic metabolism (CYP1A1) at 24 hours (AID 2283673);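 also: CYP1A1 mRNA level by quantitative nuclease protection with chemiluminescence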
# Method in brief: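 Transcript levels were read at 24 h by qNPA chemiluminescence in human liver primary cells. Cells got daily fresh dosing at multiple concentrations (vehicle 0.2% DMSO). Induction fitted upward against DMSO; phase-contrast cytotoxicity annotated.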
# [5] = read-out: ABC Transporter (ABCB11), ABCB11 (gene 8647); test: CLD_ABCB11_24hr: CellzDirect (CLD) Gene Expression Assay for ABC Transporter (ABCB11) at 24 hours (AID 2283674; active = hit-call score of the fitted dose curve at least 0.9, where 1 is the maximum; inactive = score below 0.9)
# Method in brief: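 ABCB11 transcript was quantified by qNPA chemiluminescence in cultured human liver hepatocytes 24 hours after dosing. Fresh dosing solutions were applied on consecutive days, against a 0.2% DMSO vehicle. Cytotoxicity was noted by phase-contrast morphology.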
# [6] = CLD_ACTIN_6hr: CellzDirect (CLD) Gene Expression Assay for Baseline Control (Actin) at 6 hours (AID 2283676);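 also: active means increased actin mRNA relative to DMSO vehicle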
# Method in brief: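 Baseline actin transcript level measured by qNPA (S1 nuclease protection, chemiluminescence) in human hepatocyte cultures 6 h after chemical exposure; 0.2% DMSO vehicle as reference, cytotoxicity noted from morphology.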
# [7] = read-out: Cytochrome P450 3A4 (Homo sapiens) (UniProt P08684); test: CLD_CYP3A4_6hr: CellzDirect (CLD) Gene Expression Assay for xenobiotic metabolism (CYP3A4) at 6 hours (AID 2283680)
# Method in brief: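 CYP3A4 mRNA induction, 6 h after dosing of cultured primary human hepatocytes from two donors, read by quantitative nuclease protection (qNPA, chemiluminescence). Vehicle 0.2% DMSO as baseline; morphology-based cytotoxicity annotated yes/no.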
# [8] = read-out: xenobiotic metabolism (CYP1A2), CYP1A2 (gene 1544); test: CLD_CYP1A2_24hr: CellzDirect (CLD) Gene Expression Assay for xenobiotic metabolism (CYP1A2) at 24 hours (AID 2283683)
# Method in brief: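 CYP1A2 mRNA induction measured by quantitative nuclease protection (chemiluminescent) in human primary hepatocytes 24 h after multi-concentration chemical dosing with daily fresh solutions. DMSO (0.2%) baseline; positive-direction fitting; morphology-based cytotoxicity noted.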
# [9] = read-out: Cytochrome P450 2B6 (Homo sapiens) (UniProt P20813); test: CLD_CYP2B6_24hr: CellzDirect (CLD) Gene Expression Assay for xenobiotic metabolism (CYP2B6) at 24 hours (AID 2283686)
# Method in brief: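 qNPA chemiluminescent measurement of mRNA at 24 hours in human primary hepatocyte cultures from two donor preparations, with daily fresh dosing and 0.2% DMSO vehicle as baseline. Morphology-based cytotoxicity flagged yes/no.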
# [10] = read-out: sulfotransferase (SULT2A), SULT2A1 (gene 6822); test: CLD_SULT2A_6hr: CellzDirect (CLD) Gene Expression Assay for sulfotransferase (SULT2A) at 6 hours (AID 2283669);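 also: hits raise transcript level above the DMSO vehicle baseline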
# Method in brief: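 Measured 6 h after dosing, SULT2A1 mRNA in human hepatocyte lysates was quantified by S1 nuclease protection with chemiluminescent detection. Increases fitted against 0.2% DMSO vehicle baseline; phase-contrast cytotoxicity recorded yes/no.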
# [11] = read-out: Cytochrome P450 2B6 (Homo sapiens) (UniProt P20813); test: CLD_CYP2B6_6hr: CellzDirect (CLD) Gene Expression Assay for xenobiotic metabolism (CYP2B6) at 6 hours (AID 2283677);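 also: actives raise CYP2B6 transcript above DMSO baseline so AC50 marks an inducer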
# Method in brief: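 CYP2B6 transcript levels, read by chemiluminescent qNPA, were fitted for increase versus DMSO baseline; cultured human liver hepatocytes from two donor preparations were harvested 6 h after exposure to test chemicals at multiple concentrations.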
# [12] = read-out: Cytochrome P450 2C19 (Homo sapiens) (UniProt P33261); test: CLD_CYP2C19_6hr: CellzDirect (CLD) Gene Expression Assay for xenobiotic metabolism (CYP2C19) at 6 hours (AID 2283678)
# Method in brief: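 CYP2C19 transcript induction was quantified by quantitative nuclease protection assay with chemiluminescent read-out, 6 h after dosing. Cells were primary human hepatocytes from two donor preparations, given fresh dosing solutions daily in 0.2% DMSO vehicle. Activity was relative to DMSO.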
# [13] = CCTE_Padilla_ZF_144hpf_TERATOSCORE: (Legacy) CCTE's 144 Hour Post-fertilization zebrafish Assay Teratoscore, Padilla Lab (AID 2283679; active = hit-call score of the fitted dose curve at least 0.9, where 1 is the maximum; inactive = score below 0.9;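 as to AC50: zebrafish embryos with chorions exposed by immersion from 6-8 hpf to 5 dpf with daily renewal; teratogenicity score from eye scoring of death hatching and malformations at 144 hpf; higher score means more developmental defects relative to DMSO baseline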)
# Method in brief: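 Larvae scored by eye at 144 hpf for death, hatching and malformations after a day in clean Hanks'. Before that, daily-renewed exposure at 80 uM (0.4% DMSO, 26C) from roughly 6-8 hpf through 5 dpf, 4 embryos per chemical.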
# [14] = read-out: Glyceraldehyde-3-phosphate dehydrogenase (Homo sapiens) (UniProt P04406); test: CLD_GAPDH_6hr: CellzDirect (CLD) Gene Expression Assay for Baseline Control (Glyceraldehyde 3-phosphate dehydrogenase) at 6 hours (AID 2283681);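 also: active means increased signal relative to DMSO vehicle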
# Method in brief: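 GAPDH baseline-control readout from qNPA (S1 nuclease digestion, probe hybridization, chemiluminescence) in lysates of cultured human hepatocytes harvested 6 h post-dosing. Chemicals tested at multiple concentrations versus 0.2% DMSO vehicle; microscopy-based cytotoxicity flagged yes/no.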
# [15] = read-out: HMG-CoA synthase (HMGCS2), HMGCS2 (gene 3158); test: CLD_HMGCS2_6hr: CellzDirect (CLD) Gene Expression Assay for HMG-CoA synthase (HMGCS2) at 6 hours (AID 2283682);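 also: actives raise HMGCS2 transcript above the 0.2% DMSO vehicle baseline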
# Method in brief: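 HMGCS2 transcript induction read by quantitative nuclease protection with chemiluminescence, 6 h after dosing of primary human hepatocytes. Baseline was 0.2% DMSO vehicle; phase-contrast morphology gave a yes/no cytotoxicity annotation.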
# [16] = read-out: Broad substrate specificity ATP-binding cassette transporter ABCG2 (Homo sapiens) (UniProt Q9UNQ0); test: CLD_ABCG2_24hr: CellzDirect (CLD) Gene Expression Assay for ABC Transporter (ABCG2) at 24 hours (AID 2283685)
# Method in brief: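 ABCG2 mRNA induction, read as gain of chemiluminescent signal over 0.2% DMSO, was measured by quantitative nuclease protection at 24 h. Cultured human liver hepatocytes were given fresh dosing solutions of test chemicals at several concentrations each day.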
# [17] = read-out: Cytochrome P450 2C9 (Homo sapiens) (UniProt P11712); test: CLD_CYP2C9_24hr: CellzDirect (CLD) Gene Expression Assay for xenobiotic metabolism (CYP2C9) at 24 hours (AID 2283688)
# Method in brief: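 Induction of CYP2C9 mRNA was quantified by quantitative nuclease protection assay (chemiluminescence), gain of signal versus 0.2% DMSO vehicle, 24 h after dosing. Human primary hepatocytes (two donors) received fresh chemical daily at multiple concentrations; morphology-based cytotoxicity flagged yes/no.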
# [18] = read-out: ABC Transporter (ABCB1), ABCB1 (gene 5243); test: CLD_ABCB1_24hr: CellzDirect (CLD) Gene Expression Assay for ABC Transporter (ABCB1) at 24 hours (AID 2283684)
# Method in brief: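 ABCB1 mRNA induction versus 0.2% DMSO vehicle was read by qNPA chemiluminescence at 24 h. Cultured human hepatocytes from two donor preparations received daily fresh dosing, and phase-contrast cytotoxicity calls were annotated alongside the data.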
# Broad substrate specificity ATP-binding cassette transporter ABCG2 (Homo sapiens), sequence (Q9UNQ0 whole entry, looked up): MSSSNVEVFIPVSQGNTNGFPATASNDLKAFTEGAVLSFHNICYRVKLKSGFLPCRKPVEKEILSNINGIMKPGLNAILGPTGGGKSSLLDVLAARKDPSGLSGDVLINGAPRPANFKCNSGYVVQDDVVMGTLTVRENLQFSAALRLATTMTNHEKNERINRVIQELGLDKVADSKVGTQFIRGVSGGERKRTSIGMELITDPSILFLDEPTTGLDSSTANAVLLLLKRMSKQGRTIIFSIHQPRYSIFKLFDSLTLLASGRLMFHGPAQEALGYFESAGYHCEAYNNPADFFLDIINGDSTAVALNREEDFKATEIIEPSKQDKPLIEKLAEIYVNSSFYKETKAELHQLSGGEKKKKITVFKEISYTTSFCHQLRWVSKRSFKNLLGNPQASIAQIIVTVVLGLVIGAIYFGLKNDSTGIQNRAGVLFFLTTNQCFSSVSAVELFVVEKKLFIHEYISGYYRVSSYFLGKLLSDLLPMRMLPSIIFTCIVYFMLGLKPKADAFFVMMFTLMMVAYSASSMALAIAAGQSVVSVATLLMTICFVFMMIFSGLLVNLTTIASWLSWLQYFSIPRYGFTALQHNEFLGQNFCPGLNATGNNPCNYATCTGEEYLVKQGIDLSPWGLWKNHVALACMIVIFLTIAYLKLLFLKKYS
# Cytochrome P450 3A4 (Homo sapiens), sequence (P08684 whole entry, looked up): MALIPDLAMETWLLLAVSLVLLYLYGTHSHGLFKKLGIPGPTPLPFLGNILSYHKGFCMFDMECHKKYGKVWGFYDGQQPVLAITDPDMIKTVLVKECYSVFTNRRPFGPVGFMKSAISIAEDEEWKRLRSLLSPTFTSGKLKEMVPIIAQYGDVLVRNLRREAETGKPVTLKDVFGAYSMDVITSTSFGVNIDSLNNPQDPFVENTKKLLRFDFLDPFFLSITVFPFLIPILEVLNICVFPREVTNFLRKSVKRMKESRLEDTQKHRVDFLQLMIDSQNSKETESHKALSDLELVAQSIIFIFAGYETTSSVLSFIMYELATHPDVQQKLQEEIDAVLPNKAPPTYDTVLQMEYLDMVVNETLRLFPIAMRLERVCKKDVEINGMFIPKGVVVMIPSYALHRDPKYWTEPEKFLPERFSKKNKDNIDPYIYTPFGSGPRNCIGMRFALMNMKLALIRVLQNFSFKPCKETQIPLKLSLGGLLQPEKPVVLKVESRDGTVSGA
# Cytochrome P450 2C19 (Homo sapiens), sequence (P33261 whole entry, looked up): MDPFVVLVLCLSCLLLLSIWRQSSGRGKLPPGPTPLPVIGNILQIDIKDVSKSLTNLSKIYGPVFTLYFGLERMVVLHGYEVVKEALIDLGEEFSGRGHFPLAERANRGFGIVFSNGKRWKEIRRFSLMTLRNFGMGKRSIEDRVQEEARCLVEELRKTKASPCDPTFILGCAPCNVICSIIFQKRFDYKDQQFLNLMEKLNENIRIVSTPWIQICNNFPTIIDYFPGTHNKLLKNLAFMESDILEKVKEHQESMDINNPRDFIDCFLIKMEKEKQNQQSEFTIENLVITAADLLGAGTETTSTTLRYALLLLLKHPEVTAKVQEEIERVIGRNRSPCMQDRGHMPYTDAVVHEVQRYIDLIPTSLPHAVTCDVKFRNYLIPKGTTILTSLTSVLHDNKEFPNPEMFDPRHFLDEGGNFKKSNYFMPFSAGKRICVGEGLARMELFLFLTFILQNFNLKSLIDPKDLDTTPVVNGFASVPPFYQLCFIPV
# Glyceraldehyde-3-phosphate dehydrogenase (Homo sapiens), sequence (P04406 whole entry, looked up): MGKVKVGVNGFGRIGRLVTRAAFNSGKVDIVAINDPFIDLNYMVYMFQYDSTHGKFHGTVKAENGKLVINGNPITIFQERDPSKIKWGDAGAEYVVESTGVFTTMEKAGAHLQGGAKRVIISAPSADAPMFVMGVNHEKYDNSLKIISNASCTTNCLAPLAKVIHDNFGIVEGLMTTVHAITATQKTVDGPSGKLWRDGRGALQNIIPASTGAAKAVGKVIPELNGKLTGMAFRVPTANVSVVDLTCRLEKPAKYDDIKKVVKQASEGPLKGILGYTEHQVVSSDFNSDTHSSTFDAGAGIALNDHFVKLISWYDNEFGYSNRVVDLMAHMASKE
smiles,measurement,setting,value
Clc1nc(Cl)nc(Nc2ccccc2Cl)n1,outcome,[1],inactive
same,outcome,[2],inactive
same,outcome,[3],inactive
same,outcome,[4],inactive
same,outcome,[5],inactive
same,outcome,[6],inactive
same,outcome,[7],inactive
same,outcome,[8],inactive
same,outcome,[9],inactive
CSC(=O)c1c(C(F)F)nc(C(F)(F)F)c(C(=O)SC)c1CC(C)C,outcome,[1],inactive
same,outcome,[10],inactive
same,outcome,[2],inactive
same,outcome,[3],inactive
same,AC50,[4],4.78 µM (active)
same,outcome,[6],inactive
same,AC50,[11],2.11 µM (active)
same,outcome,[12],inactive
same,AC50,[13],9.65 µM (active)
same,outcome,[7],inactive
same,outcome,[14],inactive
same,outcome,[15],inactive
same,AC50,[8],5.33 µM (active)
same,outcome,[16],inactive
same,AC50,[9],1.22 µM (active)
CCOP(=O)(OCC)Oc1nc(Cl)c(Cl)cc1Cl,outcome,[1],inactive
same,outcome,[10],inactive
same,outcome,[3],inactive
same,outcome,[4],inactive
same,outcome,[5],inactive
same,outcome,[6],inactive
same,outcome,[12],inactive
same,AC50,[13],0.485 µM (active)
same,AC50,[7],9.77 µM (active)
same,AC50,[8],3.42 µM (active)
same,outcome,[16],inactive
same,AC50,[9],0.405 µM (active)
same,outcome,[17],inactive
O=P(O)(O)CCCl,outcome,[1],inactive
same,outcome,[10],inactive
same,outcome,[2],inactive
same,outcome,[3],inactive
same,outcome,[5],inactive
same,outcome,[6],inactive
same,outcome,[8],inactive
same,outcome,[9],inactive
COC(=O)c1c(C(F)F)nc(C(F)(F)F)c(C2=NCCS2)c1CC(C)C,outcome,[1],inactive
same,outcome,[10],inactive
same,outcome,[3],inactive
same,AC50,[4],36.1 µM (active)
same,outcome,[5],inactive
same,outcome,[6],inactive
same,AC50,[11],0.277 µM (active)
same,outcome,[12],inactive
same,outcome,[7],inactive
same,AC50,[8],9.96 µM (active)
same,outcome,[18],inactive
same,outcome,[16],inactive
same,AC50,[9],7.48 µM (active)
CCOC(=O)C(C)OC(=O)c1cc(Oc2ccc(C(F)(F)F)cc2Cl)ccc1[N+](=O)[O-] (centres undefined),outcome,[1],inactive
same,outcome,[3],inactive
same,AC50,[4],20 µM (active)
same,AC50,[11],7.3 µM (active)
same,outcome,[12],inactive
same,AC50,[13],0.19 µM (active)
same,AC50,[7],4.03 µM (active)
same,AC50,[15],0.0241 µM (active)
same,AC50,[8],4.61 µM (active)
same,outcome,[16],inactive
same,AC50,[9],10.3 µM (active)
CCOc1nc(C(Cl)(Cl)Cl)ns1,outcome,[10],inactive
same,outcome,[2],inactive
same,outcome,[3],inactive
same,outcome,[4],inactive
same,outcome,[6],inactive
same,outcome,[12],inactive
same,outcome,[13],inactive
same,outcome,[7],inactive
same,outcome,[8],inactive
same,outcome,[18],inactive
same,outcome,[16],inactive
COP(=O)(OC)O/C(C)=C/C(=O)N(C)C,outcome,[1],inactive
same,outcome,[10],inactive
same,outcome,[2],inactive
same,outcome,[3],inactive
same,outcome,[4],inactive
same,outcome,[5],inactive
same,outcome,[6],inactive
same,outcome,[12],inactive
same,outcome,[13],inactive
same,outcome,[8],inactive
same,outcome,[16],inactive
same,outcome,[9],inactive
CC(C)N1C(=O)c2ccccc2NS1(=O)=O,outcome,[1],inactive
same,outcome,[2],inactive
same,outcome,[3],inactive
same,outcome,[4],inactive
same,outcome,[5],inactive
same,outcome,[6],inactive
same,outcome,[12],inactive
same,outcome,[13],inactive
same,AC50,[15],0.00735 µM (active)
same,outcome,[8],inactive
same,outcome,[16],inactive
same,outcome,[9],inactive
